Source: PubChem BioAssay AID1347414 (National Center for Advancing Translational Sciences (NCATS), 2020)
Results filed as inconclusive are left out. Values without a mark were called inactive. Active and inactive are the calls of the source. Calls come from the whole dose curve; as a rule, active = well fitted inhibition curve with a large enough effect; inconclusive = small, poorly fitted or top-dose-only effect; inactive = no such curve, though single readings can be large or run the other way.

Experiment: qHTS to identify inhibitors of the type 1 interferon - major histocompatibility complex class I in skeletal muscle: Secondary screen by immunofluorescence; note: nearly all actives have a fitted effect of over 70% in size;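 for activity change, negative = inhibition: digitonin at 100 µM served as the cytotoxic control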
Conditions: C25cl48 myoblasts, IFN-b induced HLA-ABC immunofluorescence, 24 h, Viability; series mostly up to 49.8 µM; activity change, negative = inhibition: at the top concentration
Text: Assay Submitter (PI): Travis B. Kinder Ph.D. & James Inglese Ph.D. Assay Development and Screening Technology Laboratory (ADST) National Center for Advancing Translational Sciences (NCATS), Rockville, MD National Institute of Health (NIH), Bethesda, Maryland Idiopathic inflammatory myopathies, collectively referred to as myositis, are a group of rare autoimmune diseases characterized by skeletal muscle inflammation, weakness, and usually accompanied by systemic pathologies of the skin, lungs, or vasculature. Current immunosuppressive therapies and glucocorticoids are often not curative and are accompanied by harsh side effects, especially in children with juvenile myositis. We initiated a drug repurposing and development program to identify more targeted, less toxic therapeutics to treat myositis. Although its cause is not known, muscle from a subset of patients have an abundance of the inflammatory type 1 interferon (IFN) and a down-stream product major histocompatibility complex class I (MHC class I), which are both thought to contribute to damage and weakness. We conducted quantitative high throughput screening (qHTS) on 6,576 compounds (4,679 unique) through a series of cell-based assays to identify those that inhibit the IFN-stimulated expression of MHC class I in muscle precursor cells (myoblasts). The compound identification and evaluation strategy utilized a primary screen with reporter-tagged MHC class I in genome-engineered myoblasts, ATP content counter screen for viability, HLA-ABC immunofluorescence secondary screen, and HLA-B RT-qPCR tertiary screen. To verify activity of compounds identified by qHTS in HLA-B HiBit reporter cells, compounds were assayed by high throughput HLA-ABC immunofluorescence. Briefly, 216 compounds identified from primary and counter screening as inhibitory with minimal cytotoxicity were dispensed into black/clear bottom […] using acoustic dispensing in an 11-point, 1:3 titration with a high final concentration of 50 uM. Normal immortalized human myoblasts C25cl48 were added to the plates with 4.0 ng/ml human IFN-beta for 24 hours, fixed, stained by immunofluorescence for HLA-ABC protein, nuclei, and cell body, and analyzed by laser scanning cytometry as described by Auld et al., 2006. References: Auld DS, Johnson RL, Zhang Y, Veith H, Jadhav A, Yasgar A, Simeonov A, Zheng W, Martinez ED, Westwick JK, Austin CP, Inglese J. 2006. Fluorescent protein-based cellular assays analyzed by laser-scanning microplate cytometry in 1536-well plate format. Methods Enzymol 414:566-89. doi:10.1016/S0076-6879(06)14029-X
PROTOCOL TABLE (as described by Inglese et al., 2007) SEQUENCE No. (e.g., 1, 2, 3, etc.); […] (e.g., Cells, Incubation, Reagent, etc.); VALUE; DESCRIPTION 0; Compounds; 25 nl; Follow-up compounds dispensed at 25 nl/well with Labcyte Echo 655 acoustic dispenser in triplicate Aurora ChemLib 1536K black/clear bottom, low base, TC 1536-well plates (00019324). Also dispensed 25 nl/well DMSO control, ruxolitinib IFN-b inhibitor control titration, and digitonin cytotoxic control 1a; Cells; 5 uL; Multidrop Combi (Thermo Scientific) to seed 125 cells/well into eight plates in 5 ul/well of iHSKM growth medium (GM) without dexamethasone into columns 1+2. Add metal lids with gas-exchange holes 1b; Cells; 5 uL; Multidrop Combi (Thermo Scientific) to seed 125 cells/well into eight plates in 5 ul/well of iHSKM GM without dexamethasone + 4 ng/ml IFN-b into columns 3 - 48. […]
% is set by controls: 0 for no effect and ±100 for the full control effect; potency is the fitted concentration of half-maximal effect.

Row | Structure (SMILES) | activity change, negative = inhibition [%] | Potency
1 | C/C(=C\c1csc(C)n1)[C@@H]1C[C@@H]2O[C@]2(C)CCC[C@H](C)[C@H](O)[C@@H](C)C(=O)C(C)(C)[C@@H](O)CC(=O)O1 | -0.361 | –
2 | Cc1sc2c(c1C)C(c1ccc(Cl)cc1)=N[C@@H](CC(=O)Nc1ccc(O)cc1)c1nnc(C)n1-2 | 23.5 | –
3 | Cc1sc2c(c1C)C(c1ccc(Cl)cc1)=N[C@@H](CC(=O)OC(C)(C)C)c1nnc(C)n1-2 | 31.9 | –
4 | CC(=O)OC[C@H]1O[C@@H]([S-])[C@H](OC(C)=O)[C@@H](OC(C)=O)[C@@H]1OC(C)=O.CC[PH+](CC)CC.[Au] | – | 1.62 µM (active)
5 | CN(C)c1cc2c(cc1Sc1nc3c(N)nccc3n1CCNCC(C)(C)C)OCO2 | 3.61 | –
6 | CC[C@@]1(O)C(=O)OCc2c1cc1n(c2=O)Cc2cc3ccccc3nc2-1 | – | inactive
7 | Cc1sc2c(c1C)C(c1ccc(Cl)cc1)=N[C@@H](CC(N)=O)c1nnc(C)n1-2 | 5.41 | –
8 | CC1=C(O)C(=O)C=C2C1=CC=C1[C@@]2(C)CC[C@@]2(C)[C@@H]3C[C@](C)(C(=O)O)CC[C@]3(C)CC[C@]12C | – | 5.76 µM (active)
9 | Cc1[nH]ncc1-c1cc2nc([C@@H]3CC4CCN3CC4)[nH]c(=O)c2s1 | 6.86 | –
10 | CC(C)[C@]12O[C@H]1[C@@H]1O[C@]13[C@]1(O[C@H]1C[C@H]1C4=C(CC[C@@]13C)C(=O)OC4)[C@@H]2O | 7.8 | –
11 | COc1cccc2c1C(=O)c1c(O)c3c(c(O)c1C2=O)C[C@@](O)(C(=O)CO)CC3OC1CC(N2CCOC(OC)C2)C(O)C(C)O1 (stereo not given in full) | 1.3 | –
12 | C[C@@H]1O[C@@H](O[C@@H]2C=C3CC[C@@H]4[C@H](CC[C@]5(C)[C@@H](c6ccc(=O)oc6)CC[C@]45O)[C@@]3(C)CC2)[C@H](O)[C@H](O)[C@H]1O | 14.8 | –
13 | C=C(C)[C@@H]1CCC(C)=C[C@H]1c1c(O)cc(CCCCC)cc1O | – | 25.7 µM (active)
14 | C[C@@H]1O[C@@H](O[C@H]2C[C@@H](O)[C@]3(CO)[C@H]4[C@H](O)C[C@]5(C)[C@@H](C6=CC(=O)OC6)CC[C@]5(O)[C@@H]4CC[C@]3(O)C2)[C@H](O)[C@H](O)[C@H]1O | 1.82 | –
15 | CCn1cnc2c(Nc3cccc(Cl)c3)nc(N[C@@H]3CCCC[C@@H]3N)nc21 | – | 25.7 µM (active)
16 | O=[N+]([O-])/C=C/c1ccc2c(c1)OCO2 | – | 11.5 µM (active)
17 | COC(=O)[C@@]12OC[C@]34[C@H]([C@@H](O)[C@@H]1O)[C@@]1(C)CC(=O)C(O)=C(C)[C@@H]1C[C@H]3OC(=O)[C@H](OC(=O)/C=C(\C)C(C)C)[C@@H]24 | 3.25 | –
18 | O=c1[nH]c2ccc(Cl)cc2c(N[C@@H]2CN3CCC2CC3)c1-c1nc2ccccc2[nH]1 | – | 4.58 µM (active)
19 | O=C1/C(=C\c2ccccc2)C[C@@]2(O)[C@H]3Cc4ccc(O)c5c4[C@@]2(CCN3CC2CC2)[C@H]1O5 | – | 10.2 µM (active)
20 | CC(C)(O)/C=C\C(=O)[C@](C)(O)[C@H]1[C@H](O)C[C@]2(C)[C@@H]3CC=C4[C@@H](C=C(O)C(=O)C4(C)C)[C@]3(C)C(=O)C[C@@]12C | – | 16.2 µM (active)
21 | CC(C)(C)c1cc(C=C(C#N)C#N)cc(C(C)(C)C)c1O | 2.35 | –
22 | C/C1=C/C[C@@H](/C(C)=C/c2csc(C)n2)OC(=O)C[C@H](O)C(C)(C)C(=O)[C@H](C)[C@@H](O)[C@@H](C)CCC1 | -13.6 | –
23 | CC(C)[C@]12O[C@H]1[C@@H]1O[C@@]13[C@@]1(C)CCC4=C(COC4=O)[C@@H]1C[C@@H]1O[C@@]13C2=O | 3.97 | –
24 | CC1(C)CC[C@]2(NC(=O)C(C)(F)F)CC[C@]3(C)[C@H](C(=O)C=C4[C@@]5(C)C=C(C#N)C(=O)C(C)(C)[C@@H]5CC[C@]43C)[C@@H]2C1 | – | 4.08 µM (active)
25 | COC(=O)[C@]12CCC(C)(C)C[C@H]1[C@H]1C(=O)C=C3[C@@]4(C)C=C(C#N)C(=O)C(C)(C)[C@@H]4CC[C@@]3(C)[C@]1(C)CC2 | – | 3.64 µM (active)
